Test results as given in the supplement of paper PMC4723716.

Test system: Plasmodium falciparum NF54 gametocytes
Test: viability index relative to DMSO control (fraction); higher = less gametocyte killing
Conditions: 12.5 µM, incubation time: 72 h
How it was run: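 P. falciparum NF54 gametocytes at stages I–V were treated with compound at 12.5 µM for 72 hr at 37°C under low oxygen in serum-containing medium (0.50% gametocytemia, 1.25% hematocrit), then stained with MitoTracker Red CMXRos and imaged in serum-free medium containing 500 nM dye. The viability index is the gametocyte particle count divided by the plate mean of solvent-only wells.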

[1] = gametocyte stage: Stage I viability index
[2] = gametocyte stage: Stage II viability index
[3] = gametocyte stage: Stage III viability index
[4] = gametocyte stage: Stage IV viability index
[5] = gametocyte stage: Stage V viability index

Structure (SMILES) | viability index [1] | viability index [2] | viability index [3] | viability index [4] | viability index [5]
O=C(Nc1ccc(-c2nc3cc(NC(=O)c4ccc(Cl)cc4)ccc3[nH]2)cc1)c1ccc(Cl)cc1 | 0.0481 | 0.00583 | 0.0176 | 0.00316 | 0
FC(F)(F)c1cccc(Nc2nc(-c3ccccc3)nc3ncccc23)c1 | 1.17 | 1.08 | 1.33 | 1.09 | 1.15
COc1cccc(-c2nn(C)c3sc(C(=O)NCCN4CCN(c5ccccc5F)CC4)cc23)c1 | 0.0431 | 0.436 | 0.777 | 0.836 | 0.835
CCCn1c(=N)c(C(=O)NC2CCCCC2)cc2c(=O)n3cccc(C)c3nc21 | 0.45 | 0.612 | 1.06 | 0.981 | 0.805
COc1cccc(Cn2c(Oc3ccccc3)nc3c2c(=O)n(C)c(=O)n3C)c1 | 0.892 | 0.853 | 0.993 | 1.06 | 1.16
COc1ccc(C)c2sc(N(Cc3cccnc3)C(=O)c3ccc(C#N)cc3)nc12 | 0.441 | 0.704 | 0.95 | 0.794 | 1.01
COc1cccc(Nc2nc(N)c3ccccc3n2)c1 | 0.131 | 0.524 | 0.786 | 0.797 | 0.649
Cc1ccc(OCCCCCCNCCO)c(C)c1 | 1.13 | 1.04 | 1.05 | 0.934 | 0.909
COc1ccc(N2CCN(C(CNC(=O)CC(C)(C)C)c3ccc4c(c3)OCO4)CC2)cc1 (stereo not given) | 1.04 | 0.928 | 1.02 | 0.826 | 0.727
CC(Oc1ccc(NC(=O)c2cccs2)cc1)C(=O)c1ccc(Cl)cc1 (stereo not given) | 1.02 | 0.883 | 0.727 | 0.854 | 0.974
Oc1c2c(nc3cc(-c4ccccc4)nn13)CCCC2 | 1.07 | 0.786 | 1.07 | 0.878 | 0.879
CCOc1ccc(-c2nc(NC(=O)c3cccc(S(C)(=O)=O)c3)sc2C)cc1 | 0.956 | 0.686 | 1.1 | 0.857 | 0.857
CCOc1ccc(-n2cc(-c3ccccc3)c3c(SCc4cc(C)ccc4C)ncnc32)cc1 | 1.12 | 0.908 | 0.934 | 1.03 | 1.03
Cc1cc(NC(=O)c2ccc(-c3ccccc3)cc2)no1 | 0.759 | 0.877 | 0.901 | 0.836 | 0.681
COc1cccc(NC(=O)[C@H](C(C)C)n2c(=O)[nH]c3ccccc3c2=O)c1 | 0.0552 | 0.0213 | 0.0736 | 0.286 | 0.341
Oc1c(C(Nc2ccccn2)c2cccc(Oc3ccccc3)c2)ccc2cccnc12 (stereo not given) | 1.06 | 0.975 | 1.04 | 0.994 | 0.675
Cc1ccc(Nc2nc(NCCO)c3ccccc3n2)cc1C | 0.0641 | 0.32 | 0.584 | 0.796 | 0.659
N=c1n(CCN2CCCCC2)c2ccccc2n1CC(O)c1cccc(Br)c1 (stereo not given) | 0.0133 | 0.056 | 0.133 | 0.267 | 0.341
CN1C=C(c2ccc3ccccc3n2)C(c2c[nH]c3ccccc23)c2ccccc21 (stereo not given) | 0.178 | 0.0874 | 0.273 | 0.294 | 0.351
COc1ccc(C=C2SC(Nc3ccccc3)=NC2=O)cc1 | 1.03 | 0.768 | 0.663 | 0.791 | 0.727

Structure (SMILES) | viability index [1] | viability index [2] | viability index [3] | viability index [4] | viability index [5]
CCn1nc(-c2ccc(C(=O)OC)cc2)nc2c(=O)n(C)c(=O)nc1-2 | 0.15 | 0.284 | 0.103 | 0.0365 | 0.044
Cc1ccc(C2CC(C(F)(F)F)n3nc(C(=O)N4CCN(C(c5ccccc5)c5ccccc5)CC4)cc3N2)cc1 (stereo not given) | 0.576 | 0.645 | 0.944 | 0.804 | 0.922
CN1CCN(c2c3c(c(C#N)c4nc5ccccc5n24)CCC3)CC1 | 1.02 | 0.865 | 1.03 | 1.05 | 0.846
CCCc1c(CC)c(=N)c2ccccc2n1C | 0.815 | 0.952 | 1.09 | 0.951 | 1.1
CCOc1ccc(N2C(N)=NC(N)=NC2(C)C)cc1 | 1.12 | 0.909 | 0.844 | 0.959 | 1.08
C[n+]1c2ccccc2nc2ccc(NCCO)cc21 | 0.0398 | 0.302 | 0.595 | 0.824 | 1.03
OC1=C2C(=Nc3ccccc3SC2c2ccc(Br)cc2)c2ccccc21 (stereo not given) | 0.755 | 0.751 | 1.04 | 0.801 | 0.857
CCOC(=O)c1cnc2ccc(Cl)cc2c1NCCCN(C)C | 0.309 | 0.59 | 0.989 | 1.03 | 0.844
O=C(CSc1ccc2nnc(-c3cccc(F)c3)n2n1)Nc1ccc2c(c1)OCO2 | 1.01 | 1.02 | 1.16 | 1.16 | 1.37
Oc1ccc2ccccc2c1CNc1nc2ccccc2[nH]1 | 0.0376 | 0.182 | 0.512 | 0.462 | 0.273
O=C(NC1CCCC1)c1ccc(N2CCC(NCc3cccc(C(F)(F)F)c3)CC2)cc1 | 0.243 | 0.573 | 0.76 | 0.76 | 0.604
N=c1c2ccccc2nnn1-c1cccc(C(F)(F)F)c1 | 0.988 | 0.714 | 1.02 | 0.785 | 0.87
Oc1ccc(Cl)cc1CNc1nc2ccccc2[nH]1 | 0.0751 | 0.545 | 0.822 | 0.891 | 0.736
O=C1c2ccccc2C2=Nc3ccccc3SC(c3cccc(F)c3)C12 (stereo not given) | 0.857 | 0.869 | 0.868 | 0.75 | 0.844
CCOC(=O)C1=CN(C)C=C(C(=O)OCC)C1c1cc(Br)c(OCC)c(OC)c1 | 0.042 | 0.0216 | 0.0421 | 0.161 | 0.117
Cc1sc(NC(=O)c2ccco2)c(C(c2cccnc2)N2CCC(Cc3ccccc3)CC2)c1C (stereo not given) | 0.00962 | 0.0408 | 0.261 | 0.418 | 0.351
CC(C)(C)c1ccc(C(=O)Nc2c3c(nn2-c2cccc(Cl)c2)CSC3)cc1 | 0.469 | 0.508 | 0.825 | 0.747 | 0.701
Cc1ccc(N2C3c4ccccc4N(S(=O)(=O)c4ccc(C)cc4)C2c2ccccc2N3S(=O)(=O)c2ccc(C)cc2)cc1 | 0.687 | 0.77 | 0.928 | 0.93 | 0.978
Cc1cc(Nc2ccc3ccccc3c2)n2ncnc2n1 | 0.567 | 0.521 | 0.755 | 0.79 | 0.626
COc1ccc(CNC(=O)c2cc3c(=O)n4ccccc4nc3n(CCc3ccccc3)c2=N)cc1 | 0.254 | 0.499 | 0.826 | 0.946 | 1.01

Structure (SMILES) | viability index [1] | viability index [2] | viability index [3] | viability index [4] | viability index [5]
Cc1[nH]c(-c2ccc(F)cc2)cc1C(=O)NC1CCN(Cc2ccccc2)CC1 | 0.131 | 0.502 | 0.744 | 0.881 | 1.09
CCc1ccc(CNCC(O)c2ccccc2)cc1 (stereo not given) | 0.042 | 0.177 | 0.649 | 0.703 | 0.506
CC(=O)c1ccc(NC(=O)CSc2nc(-c3ccccc3Cl)ns2)cc1 | 0.102 | 0.308 | 0.308 | 0.62 | 0.584
CC(=O)NCCc1nc2ccccc2n1Cc1ccc(C(C)C)cc1 | 0.788 | 0.671 | 0.883 | 0.891 | 0.813
COc1ccccc1N1CCN(C(CNS(=O)(=O)c2ccc(Cl)cc2)c2cccnc2)CC1 (stereo not given) | 0.188 | 0.564 | 1.04 | 0.815 | 0.912
O=C(Nc1cccc(-c2nc3ccccc3[nH]2)c1)c1cccc(NC(=O)c2ccco2)c1 | 0.424 | 0.771 | 1.01 | 0.857 | 0.868
COc1ccc(Nc2cc(C)nc(NCc3ccccc3)n2)cc1 | 0.0594 | 0.319 | 0.487 | 0.589 | 0.481
CCOC(=O)C1=C(c2ccccc2)N=c2sc(=Cc3cc(C)n(-c4ccc(F)cc4)c3C)c(=O)n2C1c1cccc(OC)c1OC (stereo not given) | 0.806 | 0.787 | 0.996 | 0.839 | 0.703
Oc1ccccc1CNCC12CC3CC(CC(C3)C1)C2 | 0.274 | 0.297 | 0.638 | 0.818 | 0.769
COc1ccc(C2Sc3ccccc3N=C3C2=C(O)c2ccccc23)cc1 (stereo not given) | 0.64 | 0.882 | 0.967 | 1.08 | 0.956
O=C(NC1CCN(Cc2ccccc2)CC1)c1cc2nc(-c3ccc(Cl)s3)cc(C(F)(F)F)n2n1 | 0.0778 | 0.366 | 0.843 | 0.883 | 1.01
CSc1ccccc1C(=O)Nc1nc(-c2ccccn2)cs1 | 0.242 | 0.181 | 0.321 | 0.362 | 0.132
Nc1ccc(-c2nc3cc(Oc4ccc(Oc5ccc6[nH]c(-c7ccc(N)cc7)nc6c5)cc4)ccc3[nH]2)cc1 | 0.000874 | 0.0108 | 0.0271 | 0.0253 | 0
Cc1ccnc(NC(c2cccc(OCc3ccccc3)c2)c2ccc3cccnc3c2O)c1 (stereo not given) | 0.0271 | 0.015 | 0.0204 | 0.00316 | 0
COc1ccccc1N1C(=N)SC(=Cc2ccc(OCc3ccccc3F)cc2)C1=O | 0.669 | 0.654 | 0.661 | 0.563 | 0.403
CCCCCCOC(=O)C1=C(C)NC(=O)NC1c1ccccc1F (stereo not given) | 0.924 | 0.896 | 1.03 | 1.04 | 1.13
CCN1CCN(c2cc(C)c3cc(NC(=O)c4ccc(OC)c(OC)c4)ccc3n2)CC1 | 0.33 | 0.677 | 1.04 | 0.818 | 0.901
C=C(C)CCC(C)N1CCC(N2CCC(C(=O)NCCc3ccccc3)CC2)CC1 (stereo not given) | 0.538 | 0.665 | 0.948 | 0.845 | 0.758
Cc1ccc(F)cc1NC(=O)c1cc(Cl)ccc1Nc1ccccc1 | 0.441 | 0.395 | 0.332 | 0.522 | 0.753
CCN(CC)c1cc(C)c2cc(NC(=O)c3cccc(OC)c3)ccc2n1 | 0.154 | 0.563 | 0.864 | 0.967 | 1.01
